Measurements as given in PubChem BioAssay AID588689 (Southern Research Specialized Biocontainment Screening …, 2011).
The campaign covered roughly 340,000 compounds. About 1,000 (0.29%) were called active. No stated cut-off is given here; in the data, inconclusive means inhibition above about 29% without an active follow-up result; inactive means below that. Only a sample is shown. Potency and affinity values are given separately.

Molecular target: Genome polyprotein (Dengue virus type 2 (strain 16681-PDK53)) (UniProt P29991)
Experiment: Dengue-2 NS5 methyltransferase inhibitors, primary screen, biochemical, confirmation dose response (AID 588689)
Conditions: Dengue-2 NS5 methyltransferase capping enzyme assay, at 25 µM, stronger effect = higher value
[1] = measured here: pilot screen replicate inhibition

Chain of Genome polyprotein (Dengue virus type 2 (strain 16681-PDK53)) (P29991 whole entry, looked up): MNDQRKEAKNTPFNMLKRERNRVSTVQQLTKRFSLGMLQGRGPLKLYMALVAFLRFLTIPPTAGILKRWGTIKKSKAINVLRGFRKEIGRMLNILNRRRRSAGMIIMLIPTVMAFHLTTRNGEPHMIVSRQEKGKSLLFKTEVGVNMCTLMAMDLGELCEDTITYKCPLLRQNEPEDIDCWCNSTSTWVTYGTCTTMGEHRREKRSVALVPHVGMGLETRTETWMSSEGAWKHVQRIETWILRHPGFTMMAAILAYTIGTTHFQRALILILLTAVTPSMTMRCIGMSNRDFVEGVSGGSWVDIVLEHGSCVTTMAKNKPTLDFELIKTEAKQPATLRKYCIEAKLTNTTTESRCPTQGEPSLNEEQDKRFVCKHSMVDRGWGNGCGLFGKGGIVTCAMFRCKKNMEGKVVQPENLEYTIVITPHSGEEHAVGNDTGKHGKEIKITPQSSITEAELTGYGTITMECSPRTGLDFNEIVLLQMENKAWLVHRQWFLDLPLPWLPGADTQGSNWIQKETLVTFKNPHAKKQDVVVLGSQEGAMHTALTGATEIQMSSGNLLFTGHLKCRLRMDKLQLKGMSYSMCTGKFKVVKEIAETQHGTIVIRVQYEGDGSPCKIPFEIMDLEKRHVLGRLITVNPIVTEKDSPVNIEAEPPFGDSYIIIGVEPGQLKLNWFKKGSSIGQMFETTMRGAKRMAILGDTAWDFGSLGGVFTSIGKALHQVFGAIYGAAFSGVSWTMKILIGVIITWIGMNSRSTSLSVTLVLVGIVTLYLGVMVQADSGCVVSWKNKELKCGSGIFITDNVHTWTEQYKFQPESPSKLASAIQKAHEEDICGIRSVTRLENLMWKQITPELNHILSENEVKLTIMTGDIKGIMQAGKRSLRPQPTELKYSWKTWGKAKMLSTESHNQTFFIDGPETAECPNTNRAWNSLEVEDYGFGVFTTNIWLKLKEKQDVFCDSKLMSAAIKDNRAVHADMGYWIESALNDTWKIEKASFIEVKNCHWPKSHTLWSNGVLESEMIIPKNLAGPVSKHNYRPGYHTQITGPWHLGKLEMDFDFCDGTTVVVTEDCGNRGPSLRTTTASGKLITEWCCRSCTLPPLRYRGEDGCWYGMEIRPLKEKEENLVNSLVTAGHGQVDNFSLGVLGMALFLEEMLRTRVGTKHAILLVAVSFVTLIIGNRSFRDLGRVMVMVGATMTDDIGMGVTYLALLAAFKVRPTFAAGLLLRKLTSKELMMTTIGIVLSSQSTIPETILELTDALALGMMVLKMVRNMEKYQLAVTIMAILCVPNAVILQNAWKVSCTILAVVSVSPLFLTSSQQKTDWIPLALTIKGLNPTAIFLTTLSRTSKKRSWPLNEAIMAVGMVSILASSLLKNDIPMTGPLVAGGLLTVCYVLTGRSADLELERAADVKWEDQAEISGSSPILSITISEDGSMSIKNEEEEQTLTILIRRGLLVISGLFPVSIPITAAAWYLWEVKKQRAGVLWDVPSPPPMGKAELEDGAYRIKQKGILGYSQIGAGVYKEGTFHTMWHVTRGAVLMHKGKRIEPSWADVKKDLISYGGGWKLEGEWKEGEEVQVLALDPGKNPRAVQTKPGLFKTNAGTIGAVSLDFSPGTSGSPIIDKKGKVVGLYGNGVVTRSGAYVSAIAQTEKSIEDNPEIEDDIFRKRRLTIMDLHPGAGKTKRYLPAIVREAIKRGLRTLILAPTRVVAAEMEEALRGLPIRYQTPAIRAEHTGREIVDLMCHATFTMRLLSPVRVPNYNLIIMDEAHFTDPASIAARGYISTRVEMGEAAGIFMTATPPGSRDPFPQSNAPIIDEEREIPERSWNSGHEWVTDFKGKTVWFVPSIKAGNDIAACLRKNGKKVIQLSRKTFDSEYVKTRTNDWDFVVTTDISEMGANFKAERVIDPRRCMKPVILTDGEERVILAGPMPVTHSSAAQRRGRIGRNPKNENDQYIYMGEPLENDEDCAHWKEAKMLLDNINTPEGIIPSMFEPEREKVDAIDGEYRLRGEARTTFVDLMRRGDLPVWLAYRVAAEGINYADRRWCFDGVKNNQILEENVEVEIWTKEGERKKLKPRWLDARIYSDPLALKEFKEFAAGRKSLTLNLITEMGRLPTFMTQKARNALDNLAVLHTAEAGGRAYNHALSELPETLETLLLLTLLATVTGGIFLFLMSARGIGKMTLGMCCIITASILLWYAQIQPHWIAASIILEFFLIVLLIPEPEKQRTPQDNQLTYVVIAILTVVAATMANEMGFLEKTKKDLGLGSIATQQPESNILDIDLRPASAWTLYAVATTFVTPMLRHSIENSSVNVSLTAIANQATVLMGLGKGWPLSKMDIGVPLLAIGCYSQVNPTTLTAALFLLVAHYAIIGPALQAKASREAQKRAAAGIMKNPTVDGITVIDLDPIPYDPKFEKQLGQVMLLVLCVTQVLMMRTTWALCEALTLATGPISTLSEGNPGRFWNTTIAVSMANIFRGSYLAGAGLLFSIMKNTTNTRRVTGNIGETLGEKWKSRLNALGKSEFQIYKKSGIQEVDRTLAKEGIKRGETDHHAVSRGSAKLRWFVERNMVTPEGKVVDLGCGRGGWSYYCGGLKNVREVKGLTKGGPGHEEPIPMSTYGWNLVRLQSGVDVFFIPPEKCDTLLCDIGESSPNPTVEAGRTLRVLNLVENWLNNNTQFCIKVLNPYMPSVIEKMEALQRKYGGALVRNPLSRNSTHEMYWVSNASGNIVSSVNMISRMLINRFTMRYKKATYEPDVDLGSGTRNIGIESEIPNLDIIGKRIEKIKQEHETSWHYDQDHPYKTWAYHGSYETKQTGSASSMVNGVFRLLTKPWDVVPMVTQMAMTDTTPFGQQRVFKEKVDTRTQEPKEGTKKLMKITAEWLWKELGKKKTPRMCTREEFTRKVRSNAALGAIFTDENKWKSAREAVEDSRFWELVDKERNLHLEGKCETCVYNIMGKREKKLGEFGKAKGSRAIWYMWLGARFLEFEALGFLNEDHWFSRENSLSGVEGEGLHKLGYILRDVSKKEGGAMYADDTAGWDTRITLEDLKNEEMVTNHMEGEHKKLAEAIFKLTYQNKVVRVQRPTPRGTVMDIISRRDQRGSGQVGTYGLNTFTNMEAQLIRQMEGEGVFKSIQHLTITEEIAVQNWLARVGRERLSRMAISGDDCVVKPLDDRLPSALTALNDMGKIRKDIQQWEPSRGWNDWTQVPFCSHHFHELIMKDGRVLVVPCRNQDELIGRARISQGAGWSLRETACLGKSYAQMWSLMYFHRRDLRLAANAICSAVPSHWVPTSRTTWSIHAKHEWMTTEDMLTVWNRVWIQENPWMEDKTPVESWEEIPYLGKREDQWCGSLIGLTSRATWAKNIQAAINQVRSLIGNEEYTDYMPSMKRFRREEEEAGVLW

Compound | inhibition | inhibition [1] [%]
Cc1occc1C(=O)NNC(=O)COc1ccc(Br)cc1Br | -1.83% (inactive) | 
CCNC(=O)C1CCCN(c2nc(C)cc(C)n2)C1 (centres undefined) | 3.17% (inactive) | 
Cc1nn(C(=O)c2ccc3c(c2)OCO3)c(N)c1-c1ccccc1 | -2.78% (inactive) | 
CCc1ccc(/C=C2\SC(=S)N(CCCC(=O)Nc3nccs3)C2=O)cc1 | 5.18% (inactive) | 
COc1ccc(C(=O)Cn2c(C(C)=O)nc3ccccc32)cc1 | -4.63% (inactive) | 
COc1ccc(N2CCN(C(=O)CC3NC4CCCCC4NC3=O)CC2)cc1 (centres undefined) | 4.8% (inactive) | -0.61
CCC(Oc1ccccc1)C(=O)N1CCN(S(=O)(=O)c2ccccc2)CC1 (centres undefined) | -3.63% (inactive) | 
Cc1cccc(C)c1N(CC(=O)NCc1ccco1)C(=O)CNS(=O)(=O)c1ccc(F)cc1 | -7.48% (inactive) | 
CC1(C)C(=O)C2(CCCCC2)C(=O)OC1c1ccc(O)cc1 (centres undefined) | 5.67% (inactive) | 
OCCOCCN1CCN(C(=S)Nc2ccccc2)CC1 | -12.4% (inactive) | 
Cc1cc(=O)oc2c(CN3CCN(CCO)CC3)c(O)ccc12 | -1.72% (inactive) | 
O=S(=O)(c1ccc(Br)cc1Cl)N1CCN(CCO)CC1 | 0.74% (inactive) | 
O=[N+]([O-])c1ccc(N2CCN(CCOCCO)CC2)c([N+](=O)[O-])c1 | -3.06% (inactive) | 
Cc1noc(C)c1C(=O)OCC(=O)N1CCc2ccccc21 | -4.42% (inactive) | 
CN(C(=O)c1ccc(NC(=O)Cc2ccc(NC(=O)C3CCCN(C(=O)C4CCC4)C3)cc2)cc1)C1CC1 (centres undefined) | -5.79% (inactive) | 
Cc1ccc(NC(=O)CSc2nncs2)cc1Cl | -5.19% (inactive) | 
O=C(c1ccc(F)cc1F)N1CCCc2ccccc21 | -15% (inactive) | 
Cc1noc(NS(=O)(=O)c2ccc(NC(=O)c3cccc(S(=O)(=O)Nc4ccccc4F)c3)cc2)c1C | -5.34% (inactive) | 
Cc1noc(NS(=O)(=O)c2ccc(NC(=O)c3cc(F)c(F)c(F)c3F)cc2)c1C | 8.65% (inactive) | 
Cc1noc(NS(=O)(=O)c2ccc(NC(=O)c3ccc(F)cc3)cc2)c1C | 11.3% (inactive) | 
Cc1ccccc1C(=O)Nc1ccc(S(=O)(=O)Nc2onc(C)c2C)cc1 | -6.85% (inactive) | 
CC(=O)C1=C(O)C(=O)N(Cc2ccccc2)C1c1ccc(N(C)C)cc1 (centres undefined) | -5.27% (inactive) | -5.49
CC(C1CC1)N(Cc1ccccc1)C(=O)NC(=O)c1cccc(F)c1 (centres undefined) | -0.76% (inactive) | 
O=C(CN1C(=O)C2CC=CCC2C1=O)Nc1cc(C(F)(F)F)ccc1N1CCCC1 (centres undefined) | 4.32% (inactive) | 
CC1(C)CC[C@]2(C(=O)O[C@@H]3O[C@H](CO)[C@@H](O)[C@H](O)[C@H]3O)CC[C@]3(C)C(=CCC4[C@@]5(C)CC[C@H](O[C@@H]6O[C@H](C(=O)O)[C@@H](O[C@H]7OC[C@@H](O)[C@@H](O)[C@@H]7O)[C@H](O)[C@H]6O)C(C)(C)C5CC[C@]43C)[C@@H]2C1 (some centres undefined) | -9.97% (inactive) | 

Compound | inhibition | inhibition [1] [%]
CC1(C)CC[C@]2(C(=O)O[C@@H]3OC(CO)[C@@H](O)[C@H](O)[C@H]3O)CC[C@]3(C)C(=CCC4[C@@]5(C)CC[C@H](O[C@@H]6OC(C(=O)O)[C@@H](O)[C@H](O)[C@H]6O)C(C)(C)C5CC[C@]43C)[C@@H]2C1 (some centres undefined) | 20.2% (inactive) | 2.42
COCCCN(Cc1ccco1)C(=O)CSc1nc2ncccc2[nH]1 | -4.52% (inactive) | 
Cc1oc(-c2ccccc2Cl)nc1CS(=O)CC(=O)NCCCN1CC(C)CC(C)C1 (centres undefined) | 2.33% (inactive) | 
COc1ccc(/C=C2\Oc3cc(OCC(=O)N4CC(O)C[C@H]4C(=O)O)ccc3C2=O)cc1OC (some centres undefined) | -10.1% (inactive) | 
COc1cccc(/C=C2\Oc3cc(OCC(=O)N4CCC[C@H]4C(=O)O)ccc3C2=O)c1 | 2.17% (inactive) | 
CC(=O)CCS(=O)(=O)c1ccc(Oc2ccc(S(=O)(=O)CCC(C)=O)cc2)cc1 | 3.83% (inactive) | 
CC(=O)Nc1ccc(S(=O)(=O)Nc2nc3ccccc3nc2Nc2ccccc2)cc1 | -18.8% (inactive) | 
COc1cccc(Nc2nc3ccccc3nc2NS(=O)(=O)c2cccs2)c1 | 16.4% (inactive) | 3.81
O=C(O)c1ccc(Nc2nc3ccccc3nc2NS(=O)(=O)c2cccs2)cc1 | 19.7% (inactive) | 
Cc1cccc(S(=O)(=O)Nc2nc3ccccc3nc2Nc2cccc(C(=O)O)c2)c1 | 27.7% (inactive) | 
O=C(O)c1cccc(Nc2nc3ccccc3nc2NS(=O)(=O)c2ccc(F)cc2)c1 | 8.81% (inactive) | 
O=C(O)c1cccc(Nc2nc3ccccc3nc2NS(=O)(=O)c2ccccc2)c1 | 19.8% (inactive) | 
CCc1ccc(/C=C2\SC(=S)N(CCCC(=O)N(CCO)c3ccccc3)C2=O)cc1 | 2.75% (inactive) | 
Cc1ccc(-c2nc3ccccc3[nH]2)cc1NC(=O)c1sc2cc(Cl)ccc2c1Cl | -3.63% (inactive) | 
CCC(C)C(NC(=O)c1ccccc1NC(=O)c1ccccc1)C(=O)O (centres undefined) | -1.16% (inactive) | 
O=C(NNC(=O)c1ccccc1-n1cccc1)c1cccc(Cl)c1 | -3.46% (inactive) | 
CCCC(C)NNC(=O)c1cc2ccccc2[nH]1 (centres undefined) | 0% (inactive) | 
COc1ccc(Cl)cc1Nc1nc(-c2sc(NC(=O)C(C)(C)C)nc2C)cs1 | -12% (inactive) | 
Cc1ccc(-c2cccc(C3CC=CC4C3C(=O)N(Cc3ccccc3)C4c3cc(C)ccc3F)c2)cc1 (centres undefined) | -5.46% (inactive) | 
COc1cc(S(=O)(=O)Nc2cccc(C)c2)ccc1NC(=O)c1ccncc1 | -1.47% (inactive) | 
N#CC1=C(N)C2=CCCC[C@H]2[C@H](c2cccc(F)c2)C1(C#N)C#N | -4.34% (inactive) | 
COc1ccc(C=NNc2ccc(S(=O)(=O)Nc3ccccc3C(=O)O)cc2[N+](=O)[O-])c(OC)c1 | 17% (inactive) | 
CC(=O)Nc1ccc(C=NNc2ccc(S(=O)(=O)Nc3ccccc3C(=O)O)cc2[N+](=O)[O-])cc1 | 12.4% (inactive) | 
O=C(O)c1ccccc1NS(=O)(=O)c1ccc(NN=Cc2ccccc2F)c([N+](=O)[O-])c1 | 9.54% (inactive) | 
COc1cc(C=NNc2ccc(S(=O)(=O)Nc3ccccc3C(=O)O)cc2[N+](=O)[O-])ccc1O | 17.4% (inactive) | 
